The source of these data is PubChem BioAssay AID504710 (Sanford-Burnham Center for Chemical Genomics, 2011).

Unmarked numbers belong to inactive results. The source made the active and inactive calls.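 Rule for the calls: active = inhibition reaching about 16% in any single replicate (limit read from the data); inactive = the rest.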

The test has as its target Hexokinase HKDC1 (Homo sapiens) (UniProt Q2TB90). Description: compounds lowering human HKDC1 activity – biochemical, single concentration, confirmation (AID 504710). As to conditions: recombinant HKDC1, G6PDH/diaphorase/resazurin fluorescence; at 20 µM; hits give high values. (In general: The colour change of resazurin is a common sign of viable cells or microbes.)

Sequence of Hexokinase HKDC1 (Homo sapiens) (Q2TB90 whole entry, looked up): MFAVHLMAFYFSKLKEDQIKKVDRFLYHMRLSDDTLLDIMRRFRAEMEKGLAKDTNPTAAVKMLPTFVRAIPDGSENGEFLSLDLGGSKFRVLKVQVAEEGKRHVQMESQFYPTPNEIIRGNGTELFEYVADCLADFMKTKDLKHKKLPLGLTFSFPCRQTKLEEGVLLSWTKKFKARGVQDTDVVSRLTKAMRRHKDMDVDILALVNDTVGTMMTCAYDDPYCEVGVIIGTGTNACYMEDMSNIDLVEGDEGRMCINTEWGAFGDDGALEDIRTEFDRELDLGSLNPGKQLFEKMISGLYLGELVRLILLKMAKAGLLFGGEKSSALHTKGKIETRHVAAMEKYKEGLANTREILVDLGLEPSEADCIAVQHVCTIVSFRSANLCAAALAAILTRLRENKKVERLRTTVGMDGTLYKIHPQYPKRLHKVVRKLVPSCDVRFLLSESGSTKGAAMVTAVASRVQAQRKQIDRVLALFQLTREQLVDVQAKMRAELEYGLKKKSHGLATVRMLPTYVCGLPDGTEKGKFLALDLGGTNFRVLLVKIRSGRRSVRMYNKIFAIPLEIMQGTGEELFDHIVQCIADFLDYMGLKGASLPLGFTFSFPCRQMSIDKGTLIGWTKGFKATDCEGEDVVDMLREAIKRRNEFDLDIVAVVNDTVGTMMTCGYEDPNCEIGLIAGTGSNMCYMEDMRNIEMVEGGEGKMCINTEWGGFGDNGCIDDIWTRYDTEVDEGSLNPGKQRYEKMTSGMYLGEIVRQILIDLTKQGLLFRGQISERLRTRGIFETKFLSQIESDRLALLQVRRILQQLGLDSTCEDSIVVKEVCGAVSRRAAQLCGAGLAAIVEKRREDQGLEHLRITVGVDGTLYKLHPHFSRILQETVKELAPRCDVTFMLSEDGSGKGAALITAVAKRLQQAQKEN

The inhibition is the drop in the measured response relative to a control, in per cent. For `Cc1ccc(S(=O)(=O)/N=C2/C=C(Sc3ncn[nH]3)C(=O)c3ccccc32)cc1`, the inhibition is 63.3% (active).
Under `Oc1ccc(/C=N/NC(=S)Nc2cccnc2)c(O)c1` stands 14.6% (active).
As to `COC(=O)Cn1c2ccc(F)cc2c2nc(C)sc21`, the inhibition is -90.4%.
As for `CCCOc1ccc(/C=N/NC(=S)Nc2ccccc2[N+](=O)[O-])c(O)c1`, the inhibition is -47.6%.
On to `CN1c2ccc(C=O)c3c(C=O)ccc(c23)N(C)C1(C)C`, for which the inhibition was 61.2% (active).
Under `COc1cc(N=c2ssnc2Cl)cc(OC)c1OC` stands -45.9%.
Under `Cc1[nH]n(-c2ccccc2)c(=O)c1/C=N/Nc1nncc(-c2ccccc2)n1` stands -60.6%; under `COC(=O)c1ccc(CCc2cc(O)c(Br)cc2O)cc1`, 54.2% (active).
In the case of `O=C(O)COc1ccc(/C=N/NC(=O)c2ccc(-c3csc(Nc4ccc(Cl)cc4)n3)cc2)cc1`, the inhibition is 24.2% (active).
On to `Cc1nonc1C(=O)N/N=C/c1ccc(O)cc1O`, for which the inhibition was -33.6%.
Under `Oc1ccc(O)c(Cc2nc3ccccc3[nH]2)c1` stands 56% (active).
As for `CC(C)(C)c1c(Cl)c(O)c(-c2ccccc2)c(=O)n1-c1ccccc1`, the inhibition was 40.9% (active).
In the case of `Cn1cnnc1SC1c2cccc3cccc(c23)C1NS(=O)(=O)c1ccccc1` (configuration not stated), the inhibition was -64%.
Under `O=S(=O)(c1ccc(NC(=S)NN=C(Cc2ccccc2)Cc2ccccc2)cc1)N1CCOCC1` stands -43.9%; under `Cc1ccc(S(=O)(=O)/N=C2\C=C(Nc3cccc(C(=O)O)c3)C(=O)c3ccccc32)c(C)c1`, 57.8% (active).
For `O=C(NNC(=S)Nc1ccc(Cl)c(Cl)c1)c1ccccn1`, the inhibition was -74.1%.
Under `COc1ccc(-c2cc(C(=O)NNC(=S)NC(=O)c3c(-c4ccccc4)noc3C)[nH]n2)cc1` stands -50.1%; under `Cc1cc2cc(CCNC(=O)c3ccc(S(=O)(=O)N4CCCC4)cc3)c(=O)[nH]c2cc1C`, 53.2% (active).
Under `COc1ccc2[nH]c3c4c(ccc3c2c1)C(=O)C=CC4=O` stands 32.9% (active); under `CCOC(=O)C1=C(Cc2ccc(F)cc2)C(=O)c2ccccc2C1=O`, 59.2% (active).
Under `O=C1C=C(c2c(O)ccc3ccccc23)c2ccccc2C1=O` stands 78.1% (active).
Take `CCn1c2ccccc2c2nc3cc(S(=O)(=O)N4CCOCC4)ccc3nc21`: the inhibition was -47.4%.
Under `O=C1c2ccccc2-c2onc3ccc(Oc4ccccc4)c1c23` stands 28.2% (active).
Under `CCOC(=O)c1c(C)[nH]c(C2=NNC(=Nc3ccc(OCC)cc3)SC2)c1C` stands -122%; under `CC(C)c1nc2oc3c(NCC4CCCO4)ncnc3c2c2c1COC(C)(C)C2` (configuration not stated), 62.8% (active).
`CC1COCC(C)N1C1=C(Cl)C(=O)c2ccccc2C1=O` (configuration not stated): the inhibition is 43.5% (active).
Under `CN(C)c1ccc(Cc2cc3c(O)ccc(O)c3cc(Cc3ccc(N(C)C)cc3)c2=O)cc1` stands 44.7% (active); under `O=C(CSc1nnc(CCCN2C(=O)c3cccc4cccc(c34)C2=O)n1-c1ccccc1)N1CCN(CCO)CC1`, 47.6% (active).
Under `O=C(O)CSc1cc(NS(=O)(=O)c2ccc(Cl)cc2)c2ccccc2c1O` stands 45.6% (active); under `CC(=O)N(C1=C(Cl)C(=O)c2ccccc2C1=O)C1CCCCC1`, 78.2% (active).
`C=CCn1c(SCC(=O)Nc2sc3c(c2C#N)CCC(C)C3)nc2cc(C(=O)O)ccc2c1=O` (configuration not stated): the inhibition was 32.7% (active).
Under `COC1=CC(=O)C(C2CC(=O)c3c(O)cc(O)cc3O2)=CC1=O` (configuration not stated) stands 39.8% (active); under `Cc1ccc(C)c(S(=O)(=O)Nc2cc(SCC(=O)O)c(O)c3ccccc23)c1`, 55.2% (active).
On to `COc1cc(/C=C2\SC(c3ccc(C)cc3)=NC2=O)ccc1O`, for which the inhibition is 32.2% (active).
Under `Nc1nc(-c2cccc(Br)c2)cs1` stands -40.6%; under `Nn1cnnc1N/N=C/c1cc(Br)cc(Br)c1O`, -31.9%.
Under `COc1ccc(S(=O)(=O)Nc2ccc(O)c3ccccc23)cc1` stands 51.2% (active).
